# From PubChem BioAssay (EPA / NIEHS)
# Results filed as inconclusive are left out. Activity calls are given as the source filed them. How the source made its calls: active means hit-call score of the fitted dose curve at least 0.9, where 1 is the maximum; inconclusive means response in the unintended direction; inactive means score below 0.9.
# Target: human Neurokinin, NK2 Receptor, TACR2 (gene 6865) (UniProt P21452)
# Assay: NVS_GPCR_hNK2: NovaScreen (NVS) G Protein-Coupled Receptor Assay for human Neurokinin, NK2 Receptor (AID 2283278);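 further: actives reduce bound radioligand signal relative to DMSO baseline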
# Experimental: NVS_GPCR_hNK2 is a biochemical, single-readout assay that uses extracted gene-proteins from CHO in a cell-free assay. Measurements were taken 4 hours after chemical dosing in a 96-well plate.NVS_GPCR_hNK2 is one of one assay component(s) measured or calculated from the NVS_GPCR_hNK2 assay. It is designed to make measurements of radioligand binding, a form of binding reporter, as detected with scintillation counting signals by Filter-based radiodetection technology.Data from the assay component NVS_GPCR_hNK2 was analyzed into 1 assay endpoint. This assay endpoint, NVS_GPCR_hNK2, was analyzed in the positive analysis fitting direction relative to DMSO as the negative control and baseline of activity. Using a type of binding reporter, loss-of-signal activity can be used to understand changes in the binding as they relate to the gene TACR2. Furthermore, this assay endpoint can be referred to as a primary readout, because the performed assay has only produced 1 assay endpoint. To generalize the intended target to other relatable targets, this assay endpoint is annotated to the gpcr intended target family, where the subfamily is rhodopsin-like receptor.
# Binding assays used specific radioligands (tritiated, iodinated) with non-radioactive competitive displacement ligands in agonist or antagonist protocols (as indicated) and various reference compounds and inhibitors to titrate specific binding to receptors and transporters. Most enzyme assays (CYPs, kinases, phosphatases, proteases, HDACs) used recombinant protein and specific substrates (fluorescence mostly, some colorimetric and radioactive) and inhibitors, followed by a biochemical separation of substrate and product. All assays for the biochemical HTS were initially run in duplicate at a single concentration (10 uM for CYP450 assays and 25 uM for all others). […] Each assay was run with positive and negative controls, and concurrent controls on every plate. The follow-up (secondary) screen tested active chemical-pairs in concentration series, as well as a few additional assays not tested in the primary screen, some selected negative inactives, and several cases re-run in the concentration series for confirmatory purposes.
# Chain of human Neurokinin, NK2 Receptor, TACR2 (gene 6865) (P21452 whole entry, looked up): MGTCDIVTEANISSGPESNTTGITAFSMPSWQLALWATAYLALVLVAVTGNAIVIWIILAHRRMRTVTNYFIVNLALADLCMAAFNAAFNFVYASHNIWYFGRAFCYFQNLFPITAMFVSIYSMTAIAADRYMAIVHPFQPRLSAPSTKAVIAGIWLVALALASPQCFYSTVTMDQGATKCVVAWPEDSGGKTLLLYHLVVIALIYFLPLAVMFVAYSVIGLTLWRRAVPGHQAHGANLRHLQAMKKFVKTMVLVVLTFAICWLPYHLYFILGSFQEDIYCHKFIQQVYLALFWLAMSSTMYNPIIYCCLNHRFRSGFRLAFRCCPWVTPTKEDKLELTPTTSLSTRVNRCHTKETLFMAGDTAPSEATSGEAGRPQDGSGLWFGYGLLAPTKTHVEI
Compound,outcome,AC50
CCN(N=O)C(N)=O,inactive,
Cc1ccc(OP(=O)(Oc2ccc(C)cc2C)Oc2ccc(C)cc2C)c(C)c1,,8.63 µM (active)
CN(C)C(=S)S,,4 µM (active)
CCOC(=O)C(SP(=S)(OC)OC)c1ccccc1 (configuration not stated),inactive,
OC(Cc1ccccc1Cl)(Cn1[nH]cnc1=S)C1(Cl)CC1 (configuration not stated),,15.3 µM (active)
O=C1C=CC(=O)c2ccccc21,,1.1 µM (active)
Nc1ccc(N)cc1,,5.13 µM (active)
O=c1oc2ccccc2c(O)c1C(CC(O)c1ccc(-c2ccc(Br)cc2)cc1)c1ccccc1 (configuration not stated),,23.9 µM (active)
[Cl][Sn]([c]1ccccc1)([c]1ccccc1)[c]1ccccc1,,2.13 µM (active)
CCOC(=O)CCN(SN(C)C(=O)Oc1cccc2c1OC(C)(C)C2)C(C)C,inactive,
CCCCCCCCCCCCc1cccc(S(=O)(=O)O)c1,inactive,
c1ccc2sc(SNC3CCCCC3)nc2c1,,0.0784 µM (active)
